Assay [1] can be described thus: qHTS assay to test for compound auto fluorescence at 535 nm (green) in HEK293 cells (AID 720680). A general note: qHTS replaces the single test concentration by a dilution series.
The nature of assay [2]: qHTS assay to test for compound auto fluorescence at 460 nm (blue) in HEK293 cell free culture (AID 720681). Summed up: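 Test compounds were pinned into cell-free culture medium (DMEM with 10% FBS) and fluorescence was read directly at Ex/Em 405/460 nm. Signals were expressed as fluorescence equivalents of triamterene, with DMSO vehicle as control.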
Assay [3] can be described thus: qHTS assay to test for compound auto fluorescence at 535 nm (green) in HEK293 cell free culture (AID 720682). Summed up: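 Cell-free medium (DMEM, 10% FBS) receives compound or DMSO by pintool. Plate read directly at Ex 485/Em 535 nm. Signal converted to fluorescein equivalency.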
A short description of assay [4]: qHTS assay to test for compound auto fluorescence at 590 nm (red) in HEK293 cell free culture (AID 720683). A digest of the protocol:
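Tox21 10K library compounds were pinned into cell-free DMEM with 10% FBS and fluorescence was read at excitation 540 nm. Activity is expressed as Rose Bengal sodium equivalency.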

Assay [5] can be described thus: qHTS assay to test for compound auto fluorescence at 590 nm (red) in HepG2 cell free culture (AID 720684). Summed up: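 Ex 540 / Em 590 nm read of compound in cell-free MEM (10% FBS). Rose Bengal sodium reference.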
The nature of assay [6]: qHTS assay to test for compound auto fluorescence at 460 nm (blue) in HepG2 cell free culture (AID 720685). A digest of the protocol:
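Cell-free plates of MEM plus 10% FBS received 23 nL compound or DMSO vehicle; blue-channel (405/460 nm) intensity scored against triamterene as reference fluorophore.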

Assay [7] is described as follows: qHTS assay to test for compound auto fluorescence at 535 nm (green) in HepG2 cell free culture (AID 720686).
The nature of assay [8]: qHTS assay to test for compound auto fluorescence at 460 nm (blue) in HepG2 cells (AID 720687). A digest of the protocol:
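Cells (2,000/well in MEM with 10% FBS) attached overnight at 37 C, then were exposed to compound or DMSO for 1 hr at 37 C, 5% CO2. Fluorescence read at Ex/Em 405/460 nm, expressed as triamterene-equivalent signal.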

Assay [9] concerns the target Glucocorticoid receptor (Homo sapiens) (UniProt P04150). Kind of assay: qHTS assay to identify small molecule agonists of the glucocorticoid receptor (GR) signaling pathway (AID 720691; active = well fitted activation curve with a large enough effect in the signal ratio in the repeat runs, not every such curve was filed as active; the % refers to the signal ratio). A digest of the protocol:
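A HeLa cervical cancer line expressing GR and a glucocorticoid response element-driven beta-lactamase gene is treated with compounds for 18 h; LiveBLAzer B/G FRET substrate is then applied and fluorescence read.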

For assay [10] the target is unchanged. Kind of assay: qHTS assay to identify small molecule antagonists of the glucocorticoid receptor (GR) signaling pathway (AID 720692; active = well fitted inhibition curve with a large enough effect in the signal ratio in the repeat runs, not every such curve was filed as active; the % refers to the signal ratio; also: potency is read from the fitted curve at half-maximal effect). A digest of the protocol: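 GRE-bla HeLa line, dex-stimulated (5 nM final). Compound exposure 18 h, 37 C. Beta-lactamase FRET read after 2 h RT substrate.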
The nature of assay [11]: qHTS assay to identify small molecule antagonists of the glucocorticoid receptor (GR) signaling pathway - cell viability counter screen (AID 720693). Also: nearly all actives have a fitted effect of over 55% in size.
Assay [12] is described as follows: qHTS assay for identifying genotoxic compounds that show differential cytotoxicity against isogenic chicken DT40 cell lines with known DNA damage response pathways - wild type cell line (AID 743012). Also: nearly all actives have a fitted effect of over 60% in size. Also: potency is read from the fitted curve at half-maximal effect. Summed up:
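300 wt DT40 cells/well; cpd (DMSO) pintool-transferred after ~0.5 h at 37 C/5% CO2; 40 h incubation; CellTiter-Glo added, 30 min RT; luminescence read.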

A short description of assay [13]: qHTS assay to identify small molecule antagonists of the androgen receptor (AR) signaling pathway - cell viability counter screen (AID 743033; also: nearly all actives have a fitted effect of over 45% in size).
Assay [14] can be described thus: qHTS assay to identify small molecule antagonists of the androgen receptor (AR) signaling pathway using the MDA cell line - cell viability counter screen (AID 743041; also: nearly all actives have a fitted effect of over 45% in size). A digest of the protocol:
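In this qHTS counter assay, fluorescence intensity after CellTiter-Fluor addition indicated viability of MDA-kb2 AR-luc cells given compounds and R1881 for 16 h at 37C.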

Assay [15] in a line: qHTS assay for identifying genotoxic compounds that show differential cytotoxicity against isogenic chicken DT40 cell lines with known DNA damage response pathways - Rad54/Ku70 mutant cell line (AID 743015). Also: nearly all actives have a fitted effect of over 60% in size. Also: potency is read from the fitted curve at half-maximal effect.
For assay [16], the target named is Androgen receptor (Homo sapiens) (UniProt P10275). Kind of assay: qHTS assay to identify small molecule agonists of the androgen receptor (AR) signaling pathway using the MDA cell line (AID 743040; also: nearly all actives have a fitted effect of over 20% in size). Summed up:
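Cell-based luciferase reporter: MDA-kb2, MMTV promoter (AR + GR response elements). 16 h compound exposure at 37C; ONE-Glo, 30 min RT, luminescence.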

The target is the same in assay [17]. Kind of assay: qHTS assay to identify small molecule antagonists of the androgen receptor (AR) signaling pathway using the MDA cell line (AID 743042; also: nearly all actives have a fitted effect of over 55% in size). A digest of the protocol:
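MDA-kb2 cells (human breast carcinoma, stably carrying an MMTV-luciferase reporter responsive to AR and GR) were plated at 3,000 cells/well and preincubated 5 hr at 37C, then given compound plus R1881 agonist for 16 h. ONE-Glo luminescence was read.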

Assay [18] in a line: qHTS assay for identifying genotoxic compounds that show differential cytotoxicity against isogenic chicken DT40 cell lines with known DNA damage response pathways - Rev3 mutant cell line (AID 743014). Also: nearly all actives have a fitted effect of over 55% in size. Also: potency is read from the fitted curve at half-maximal effect.
Assay [19] addresses Androgen receptor (Homo sapiens) (UniProt P10275). Kind of assay: qHTS assay to identify small molecule antagonists of the androgen receptor (AR) signaling pathway (AID 743035; active = well fitted inhibition curve with a large enough effect in the signal ratio in the repeat runs, not every such curve was filed as active; the % refers to the signal ratio). A digest of the protocol:
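In this cell-based reporter screen, compounds were tested in concentration series against R1881-activated HEK293 cells expressing beta-lactamase under UAS control; after 16 h at 37C, FRET substrate was added and fluorescence read 2 h later.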

For assay [20] the target is unchanged. Kind of assay: qHTS assay to identify small molecule agonists of the androgen receptor (AR) signaling pathway (AID 743036; active = well fitted activation curve with a large enough effect in the signal ratio in the repeat runs, with a control signal flat, not every such curve was filed as active; the % refers to the signal ratio). Summed up:
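AR-bla HEK293 cells, 2,000/well; 4 h preincubation 37C/5% CO2; compound (DMSO) 16 h at 37C; LiveBLAzer B/G FRET substrate 2 h RT; fluorescence intensity read-out.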

Molecules are shown by their SMILES. Results filed as inconclusive are left out. Active and inactive are the calls of the source. Unless noted, calls follow the shape of the dose curve; as a rule, active = well fitted curve in the direction sought with a large enough effect in the repeat runs; inconclusive = weak or mixed curves; inactive = no such curve, though single readings can be large; an effect the other way counts as inactive or inconclusive.

Consider 16 compounds from PubChem BioAssay (Tox21).

Glucocorticoid receptor (Homo sapiens), sequence (P04150 whole entry, looked up): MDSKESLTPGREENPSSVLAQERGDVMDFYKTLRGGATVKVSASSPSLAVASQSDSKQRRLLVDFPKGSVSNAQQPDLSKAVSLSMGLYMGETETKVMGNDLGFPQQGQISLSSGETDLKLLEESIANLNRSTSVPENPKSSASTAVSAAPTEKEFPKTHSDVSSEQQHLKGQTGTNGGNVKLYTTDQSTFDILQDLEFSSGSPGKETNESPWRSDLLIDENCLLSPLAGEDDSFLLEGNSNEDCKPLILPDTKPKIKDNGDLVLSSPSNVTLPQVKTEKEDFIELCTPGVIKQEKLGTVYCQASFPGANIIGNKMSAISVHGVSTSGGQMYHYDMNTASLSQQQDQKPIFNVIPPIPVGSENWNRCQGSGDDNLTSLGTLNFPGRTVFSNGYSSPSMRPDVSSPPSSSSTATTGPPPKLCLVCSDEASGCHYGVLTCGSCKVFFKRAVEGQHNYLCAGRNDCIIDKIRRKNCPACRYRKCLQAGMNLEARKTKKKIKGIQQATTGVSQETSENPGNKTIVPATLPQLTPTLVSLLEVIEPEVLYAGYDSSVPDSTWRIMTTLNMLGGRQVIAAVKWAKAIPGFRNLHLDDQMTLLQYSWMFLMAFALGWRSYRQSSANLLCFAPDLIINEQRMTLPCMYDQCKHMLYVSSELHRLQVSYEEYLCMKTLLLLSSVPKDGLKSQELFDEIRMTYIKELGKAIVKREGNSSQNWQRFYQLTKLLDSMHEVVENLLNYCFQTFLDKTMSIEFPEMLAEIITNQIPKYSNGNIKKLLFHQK
Androgen receptor (Homo sapiens), sequence (P10275 whole entry, looked up): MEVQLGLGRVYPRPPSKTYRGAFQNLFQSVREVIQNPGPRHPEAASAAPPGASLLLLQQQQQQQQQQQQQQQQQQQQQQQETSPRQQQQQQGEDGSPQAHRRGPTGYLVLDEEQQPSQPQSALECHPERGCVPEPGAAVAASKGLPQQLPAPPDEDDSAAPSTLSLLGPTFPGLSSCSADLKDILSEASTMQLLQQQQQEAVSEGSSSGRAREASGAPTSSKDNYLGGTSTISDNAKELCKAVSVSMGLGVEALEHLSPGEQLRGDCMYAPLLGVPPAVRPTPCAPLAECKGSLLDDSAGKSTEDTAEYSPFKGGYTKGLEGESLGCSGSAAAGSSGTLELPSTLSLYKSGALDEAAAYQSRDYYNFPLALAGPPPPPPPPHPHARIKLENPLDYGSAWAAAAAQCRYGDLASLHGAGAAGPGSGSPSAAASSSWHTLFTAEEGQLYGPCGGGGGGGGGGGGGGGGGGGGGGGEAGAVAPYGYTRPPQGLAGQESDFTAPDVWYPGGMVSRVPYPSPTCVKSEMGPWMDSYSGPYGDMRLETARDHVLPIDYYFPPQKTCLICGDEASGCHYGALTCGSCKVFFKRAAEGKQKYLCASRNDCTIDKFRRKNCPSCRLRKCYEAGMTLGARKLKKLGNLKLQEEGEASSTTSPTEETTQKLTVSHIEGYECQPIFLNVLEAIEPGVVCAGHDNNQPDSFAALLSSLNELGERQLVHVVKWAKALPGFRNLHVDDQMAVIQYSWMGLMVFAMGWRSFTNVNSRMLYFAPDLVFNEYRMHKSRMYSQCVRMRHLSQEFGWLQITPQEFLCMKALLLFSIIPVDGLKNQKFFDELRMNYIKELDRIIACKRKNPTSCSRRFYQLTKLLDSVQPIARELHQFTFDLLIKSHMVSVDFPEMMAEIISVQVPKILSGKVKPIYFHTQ

For `Cc1ccc(N(CCO)CCO)cc1`, the result in [1], in assay [3], in assay [4], in [5] and in assay [7] was inactive. The Potency result in assay [2], in assay [6], in assay [8], in assay [9], in assay [10] and in [11] was “inactive” in each case. Also, the Potency result in assay [12], in assay [13] and in assay [14] was “inactive” in each case.
Take `Cc1cc([N+](=O)[O-])ccc1N`: the compound was called inactive in [1], in [3], in assay [4], in assay [5] and in [7]. For the same compound, the Potency result in assay [2], in assay [6], in [8], in [9], in [10] and in assay [11] was “inactive” throughout. For the same compound, the Potency entry in assay [12], in assay [15], in assay [13] and in [14] was “inactive” each time.
On to `CCN(CC)c1cccc(O)c1`, for which the compound was classed as inactive in [1], in assay [3], in [4], in [5] and in assay [7]. Besides, the Potency result in assay [2], in assay [6], in assay [8], in assay [9], in [10] and in [11] was “inactive” throughout. Also, the Potency entry in assay [12], in assay [15], in assay [13], in assay [16] and in assay [17] was “inactive” each time.
On to `CNc1c2c(nn1C)CCCC2`, for which the compound was classed as inactive in [1], in assay [3], in [4], in assay [5] and in assay [7]. In addition, the Potency result in [2], in [6], in assay [8], in assay [9], in [10] and in [11] was “inactive” in each case. In addition, the Potency entry in assay [18], in [15], in assay [13] and in assay [14] was “inactive” each time.
Consider `Cc1ccc(Cl)cc1N`, for which the call in assay [1], in assay [3], in assay [4], in assay [5] and in [7] was inactive. Further, the Potency entry in assay [2], in [6], in [8], in assay [9], in assay [10] and in [11] was “inactive” throughout. Also, the Potency entry in assay [12], in assay [18], in assay [13] and in assay [14] was “inactive” throughout.
As to `COc1cc(NS(=O)(=O)c2ccc(N)cc2)nc(C)n1`, the call in [1], in assay [3], in assay [4], in assay [5] and in assay [7] was inactive. For the same compound, the Potency result in assay [2], in assay [6], in assay [8], in assay [9], in [10] and in assay [11] was “inactive” each time. The Potency result in assay [12], in assay [15] and in assay [14] was “inactive” throughout.
For the compound `CCCCCCCC/C=C\CCCCCCCC(=O)OCCO`, the result in assay [1], in [3], in assay [4], in assay [5] and in assay [7] was inactive. Besides, the Potency entry in assay [2], in assay [6], in [8], in assay [9], in assay [13] and in [14] was “inactive” throughout. Further, the Potency in assay [10] was 57.8 µM (active); in assay [18] it was 81 µM (active).
Turning to `CN(C)CC/C=C1\c2ccccc2Sc2ccc(Cl)cc21`, the call in assay [1], in assay [3], in assay [4], in assay [5] and in assay [7] was inactive. In addition, the Potency result in assay [2], in [6], in assay [8], in assay [9], in [10] and in assay [11] was “inactive” throughout. Moreover, in assay [16], the Potency entry is “inactive”. Moreover, the Potency in assay [12] was 3.76 µM (active); in [15] it was 10.6 µM (active).
As to `CC(=O)NNC(C)=O`, the compound was classed as inactive in [1], in assay [3], in assay [4], in assay [5] and in assay [7]. Also, the Potency entry in assay [2], in assay [6], in [8], in assay [9], in assay [10] and in assay [11] was “inactive” throughout. Further, the Potency entry in assay [12], in assay [18], in assay [13] and in assay [14] was “inactive” in each case.
Turning to `COC(=O)CC(C(C)=O)C(=O)OC` (stereo unspecified), the outcome in [1], in [3], in assay [4], in assay [5], in assay [7] and in assay [20] was inactive. Moreover, the Potency result in [2], in [6], in [8], in [9], in assay [10] and in [11] was “inactive” throughout. Further, the Potency result in assay [12], in assay [15], in assay [19], in assay [16], in [14] and in assay [17] was “inactive” throughout.
Regarding `C=Cc1ccc(OC(C)=O)cc1`, the result in [1], in assay [3], in assay [4], in assay [5], in assay [7] and in assay [20] was inactive. In addition, the Potency entry in [2], in assay [6], in assay [8], in assay [9], in assay [10] and in [11] was “inactive” each time. The Potency result in [12], in assay [13], in assay [19], in assay [16], in assay [14] and in [17] was “inactive” in each case.
Consider `O=C1OC[C@H](Cc2cccc(O)c2)[C@H]1Cc1cccc(O)c1`, for which the compound was classed as inactive in assay [1], in [3], in assay [4], in assay [5] and in [7]. Also, the Potency entry in assay [2], in assay [6], in [8], in assay [9], in assay [10] and in assay [11] was “inactive” each time. Moreover, the Potency result in assay [12], in assay [15], in assay [13] and in [14] was “inactive” each time.
Consider `CC1C(C)(C)C2=C(C(=O)CCC2)C1(C)C` (stereo unspecified), for which the compound was called inactive in assay [1], in [3], in assay [4], in assay [5] and in assay [7]. The Potency entry in assay [2], in [6], in assay [8], in assay [9], in [10] and in assay [11] was “inactive” each time. The Potency entry in assay [12], in [15], in assay [13] and in assay [14] was “inactive” each time.
In the case of `O=C1NC(=O)c2cccc3cccc1c23`, the result in assay [1], in [3], in assay [4], in assay [5] and in assay [7] was inactive. Moreover, the Potency result in assay [2], in assay [6], in assay [8], in assay [9], in assay [10] and in assay [11] was “inactive” each time. Moreover, the Potency entry in assay [12], in assay [13] and in assay [14] was “inactive” in each case. Further, in assay [15], the Potency is 48.6 µM (active).
For the compound `CC(=O)NCCO`, the outcome in [1], in assay [3], in assay [4], in assay [5] and in assay [7] was inactive. Besides, the Potency result in assay [2], in assay [6], in assay [8], in assay [9], in assay [10] and in [11] was “inactive” each time. Further, the Potency result in assay [12], in assay [15] and in assay [13] was “inactive” each time.
For `O=C1[C@@H]2[C@H]3CC[C@H](C3)[C@@H]2C(=O)N1CCCCN1CCN(c2ncccn2)CC1`, the compound was called inactive in [1], in assay [3], in [4], in assay [5] and in [7]. The Potency result in assay [2], in [6], in assay [8], in assay [9], in assay [10] and in [11] was “inactive” each time. In addition, the Potency result in [12], in [18], in [13] and in assay [14] was “inactive” throughout.
